aSyn UTR act: Activators working through SNCA 5'UTR binding (MLPCN). alpha-synuclein 5'UTR reporter, activators screen. activity score, % (tested at 7.5 µM), hits read low. hit rate 7.1% among 300,000; in the data active = activity score below about -60%
A number is an active result; i = inactive. Not all results are given here.

SMILES | aSyn UTR act
COc1ccccc1Oc1ccc(NC(=O)c2ccccc2)cc1 | -91.4
Cc1ccc(CNc2ccc3c(c2)OCO3)c(C)c1 | -98
Nc1nc2ccccc2n1/N=C/c1ccc([N+](=O)[O-])s1 | i
CCOC(=O)c1ccc(NC(=O)Nc2ccccn2)cc1 | -90
C(=C\c1ccncc1)/c1ccccc1 | -73.3
COc1ccc(Nc2oc(-c3ccccc3)nc2C#N)cc1 | -112.3
CCOc1cccc2cc(-c3csc(NC(=O)CCC(=O)NCCN4CCCCC4C)n3)c(=O)oc12 (stereo unspecified) | -135
O=C(Nc1ccccc1F)C(=O)Nc1cccc2ccccc12 | -118.9
Nc1cc(-c2ccccc2)ccc1O | -118
Cc1cc(NC(=O)CC#N)n(-c2nc3ccccc3[nH]2)n1 | -71
CCNc1nc(N)c(C(=O)c2ccc(Cl)s2)s1 | -188
Cc1ccc(N=Nc2ccc3ccccc3c2O)cc1 | i
Cc1nn(-c2ccccc2)c(Cl)c1/C=N/NC(=O)c1ccnn1C | -108
COc1ccc(C(=O)N/N=C(/C)c2ccc(N3CCCCC3)cc2)cc1 | -68
CC(=O)N1CCc2c(sc(NC(=O)C3COc4ccccc4O3)c2C(N)=O)C1 (stereo unspecified) | -74
COc1cccc(Nc2nc3ccc(OC)cc3s2)c1 | -168
O=[N+]([O-])c1cccc(N/N=C/c2cc([N+](=O)[O-])ccc2O)c1 | -70
O=C(O)c1ccc(/C=N/Nc2ncc(Cl)cc2Cl)cc1 | -72
Cc1ccc(C(=O)Nc2nc(C)c(C)s2)o1 | -114.2
COc1ccc(-c2csc(-c3ccc(C(=O)O)cc3)n2)cc1 | -160
N=C1C(c2nc3ccccc3[nH]2)=C(O)CN1C1CCCCC1 | -115.9
CC(=O)C1=C(O)C(=O)N(c2ccc(Br)cn2)C1c1ccc(Br)cc1 (stereo unspecified) | -101
C/C(NC(=O)c1cccc(F)c1)=C1/C(=O)C[C@@H]2[C@H]1C2(C)C | -183
CCc1ccc(OCC(=O)Nc2ccc(-c3nc4ccccc4o3)c(O)c2)cc1 | -97.0
COc1cccc(Cn2c(=O)oc3ccccc32)c1 | -76.6
SMILES | aSyn UTR act
CN(C)c1ccc(-c2ccc3c(=O)c4ccccc4n(C)c3c2)cn1 | -106
CC(=O)CSc1ccc(-c2nc3cc(C)c(C)cc3[nH]2)cn1 | i
O=C(Nc1ccc(Cl)c(Cl)c1)Nc1ccon1 | -69
Cc1cccc(Nc2nc(-c3ccc(O)cc3O)cs2)n1 | -126
COc1ccccc1OCC(=O)Nc1ccc2c(c1)OCO2 | -96
Cc1ccc(-c2csc(NC(=O)C3=COCCO3)n2)cc1 | -168.9
O=C(N/N=C/c1cc(Br)cc(Cl)c1O)c1ccc2c(c1)OCO2 | i
Cc1cc2oc(=O)c(CC(=O)NCCCN(C)C)c(C)c2c2occ(C(C)(C)C)c12 | i
Cc1cc(C)[n+]2n1C(=O)C(c1ccccc1)=C2[O-] | -93
COc1cccc(C(=O)N/N=C(/c2ccccc2)c2ccccn2)c1 | i
CSc1ccccc1C(=O)Nc1nc2ccccc2[nH]1 | -132.9
O=C(CSc1ccc2ccccc2n1)c1ccccc1 | -125
CC(=O)Nc1ccc(S(=O)(=O)N/N=C/c2ccc(C)s2)cc1 | -136.6
S=c1[nH]nc(C2CCCCC2)n1/N=C/C(Cl)=C\c1ccccc1 | -75
Cc1cc(N2CCOCC2)nc2ccc(NC(=O)CCC(=O)N3CCCCC3)cc12 | -90
Fc1ccccc1CSCc1nc2ccccc2[nH]1 | -133
O=C(CCCC(=O)c1ccc(F)cc1)c1ccc(F)cc1 | -118
Cn1nccc1C(=O)OCC(=O)Nc1nc(-c2ccccc2)cs1 | -126
CC(=O)c1ccccc1OC(=O)c1ccc(-c2ccccc2)cc1 | -78
CCOC(=O)C1CCN(C(=O)c2c(C)oc3c2C(=O)c2ccccc2C3=O)CC1 | i
CCOC(=O)c1csc(NC(=O)C2=COCCO2)n1 | -86.7
CS(=O)(=O)N1CCc2cc(C(=O)Nc3ccc(Cl)cc3)ccc21 | -137.9
O=C(NCCc1cccs1)c1cccs1 | -147.5
O=C(Cc1cccs1)NCc1cccc(Br)c1 | -112
COc1cc(C2C=C(Nc3ccccc3)C(=O)N2c2ccccc2)ccc1O (stereo unspecified) | -72.1
SMILES | aSyn UTR act
O=C(Nc1ccc2c(c1)OCCO2)c1ccco1 | -68.0
O=C(NC(=S)Nc1ncccn1)c1ccc(Cl)cc1Cl | -165
O=C(N/N=C/c1cc([N+](=O)[O-])ccc1O)c1cccc(NC(=O)c2cccc(Cl)c2)c1 | i
COc1ccc(NC(=S)NC(=O)c2ccccc2Cl)cc1 | -130
CCCCC(=O)Nc1ccc2c(c1)oc1ccccc12 | -250.8
COCCNC(=O)C(c1cccnc1)N(Cc1ccccc1)C(=O)Cn1nnc2ccccc21 (stereo unspecified) | -65
Cc1cccnc1NC(=O)c1ccc(OCc2c(C)noc2C)cc1 | -81
CC(C)(C)NC(=O)N1CCN(c2nc3ccc(Cl)cc3s2)CC1 | -156
Cn1cc(/C=N/n2cnc3scc(-c4ccc(Cl)cc4)c3c2=O)c2ccccc21 | i
CC(/C=N/NC(=O)C(O)c1ccccc1)=C\c1ccccc1 (stereo unspecified) | -81
O=C(CNCc1ccccc1Cl)Nc1ccc2c(c1)OCCO2 | -116.6
Cc1nnc(NC(=O)c2csc3c2CCCC3)s1 | -99
COc1cc(/C=C2\SC(=S)N(Nc3ccccc3)C2=O)ccc1O | -145.2
O=C(Nc1nc(-c2cccc3ccccc23)cs1)c1ccc2c(c1)S(=O)(=O)c1ccccc1C2=O | -142.8
CCC(=O)NC(c1cccs1)c1cc(Cl)c2cccnc2c1O (stereo unspecified) | i
O=C(NC(=S)Nc1cccnc1Cl)c1ccc(F)cc1 | -124
O=C(COc1ccccc1)NC1CCCCCCC1 | -67
O=C(CN1C(=O)c2ccccc2S1(=O)=O)c1ccc(O)c(O)c1 | i
C=CCn1c(N/N=C/c2ccc(O)cc2)nc2ccccc2c1=O | -134
CC1CCCN(C(=O)CSc2nc3ccccc3o2)C1 (stereo unspecified) | -99
O=C(NCc1cccs1)c1cc(-c2cccc(Cl)c2)on1 | -77
Cc1ccc(NC(=O)c2noc3c2CCC3)cc1C | -75
O=C1c2ccccc2S(=O)(=O)N1CC1CC(c2ccccc2Cl)=NO1 (stereo unspecified) | -81
Cc1nc(NC(=O)c2ccc(Br)o2)sc1C | -129.4
COc1ccc(-c2cc(C(=O)NCC(c3ccccc3)N(C)C)c3ccccc3n2)cc1OC (stereo unspecified) | -68
SMILES | aSyn UTR act
CCOc1ccc(NC(=S)NC(=O)c2c(Br)cnn2C)c([N+](=O)[O-])c1 | -115
O=c1cccccc1NN=C1CCCCCC1 | -140.0
N/C(=N\OC(=O)c1ccc2ccccc2c1)c1cccc([N+](=O)[O-])c1 | -67.0
Cc1ccc(N/N=C(\C#N)C(=N)N2CCCCCC2)cc1 | -113
CC(C)(C)S(=O)(=O)c1cnc(-c2ccc(Cl)cc2)nc1N | -113.7
CC(/C=N/NC(=O)c1nn(C)c(C)c1Br)=C\c1ccccc1 | -121.8
O=[N+]([O-])c1cccc(/C=C/c2ccccn2)c1 | -141
O=C(CSc1ncccc1-c1nc2ccccc2[nH]1)N1CCc2ccccc21 | -117
Cc1cc(C(=O)COC(=O)c2ccc(O)cc2)c(C)n1Cc1ccco1 | -140
COC(=O)c1sc(NC(=O)COc2ccccc2C)nc1C | -90.5
COCCOC(=O)c1[nH]c2c(c1C)C(=O)CC(c1cccs1)C2 (stereo unspecified) | i
NS(=O)(=O)c1ccc(N/C=C/C(=O)c2ccc(Br)cc2)cc1 | -108
COCCNC(=O)c1nc2ccccc2s1 | -83
